This is an account of results in PubChem BioAssay (Tox21).

Several values for one entry are separate records, joined by “and”; a condition that tells them apart may be missing. Equal values may be shown once. Results filed as inconclusive are left out. Entries that show only a call come without a potency. Where a structure was tested more than once in an assay, its records may differ in their call. Activity calls are given as the source filed them. The call rests on the fitted dose curve; in most records, active means well fitted cell-killing curve with a large enough effect in the repeat runs; inconclusive means weak or mixed curves, or effect the other way; inactive means flat fitted curve, though single readings scatter. Starred links: 1 amine or outer side, 2 acyl side, 3 side chain; linkers in the order of their positions; H or OH if unused. Positions of bridges follow the written chain, without caps; N, C: chain ends. Non-standard residues stand in square brackets, D forms with d. Residues, ends and D or L forms follow the SMILES beside them. Chains are numbered I, II in the order given. Actinocin(9to1) = Cc1c2oc3c(C)ccc(C(=O)[*:1])c3nc-2c(C(=O)[*:2])c(N)c1=O; NMeV = CN[C@H](C(=O)O)C(C)C; Sar = CNCC(=O)O
Potency means the concentration at half of the fitted maximal effect.

A short description of the experiment: Caspase-3/7 induction in HepG2 cells by small molecules, qHTS cell viability counter screen (AID 1346981). Further: nearly all actives have a fitted effect of over 30% in size. Conditions: CellTiter-Fluor fluorescence, 17 h; series mostly up to 92.4 µM. The source says: U.S. Tox21 Program National Center for Advancing Translational Sciences [NCATS] NIH Chemical Genomics Center [NCGC] U.S. Environmental Protection Agency [EPA] National Institutes of Environmental Health Sciences [NIEHS] National Toxicology Program [NTP] U.S. Food and Drug Administration [FDA] Tox21 Assay Overview: Apoptosis is a process of programmed cell death and plays a central role in the development of multicellular organisms. It is a highly regulated process and induces cell death by activating caspases, which are the members of cysteine aspartic acid-specific protease (caspase) family. Caspases involved in apoptosis are classified by their mechanism of action as initiator caspases (caspase-2, -8, -9 and -10) and executioner caspases (caspase-3, -6, and -7). Inhibition of apoptosis results in number of cancers, autoimmune diseases, inflammatory diseases and viral infection. To identify small molecule compounds that induce apoptosis, a homogeneous, luminescent Caspase-Glo 3/7 assay was used. Wild type HepG2 cells were used to screen Tox21 libraries for identifying caspase-3/7 activity inducers. Also cytotoxicity of the compounds was tested in parallel by measuring the cell viability using CellTiter-Fluor assay system in the same wells.
Tox21 Assay Protocol Summary: HepG2 cells were dispensed at 2,000 per well in 5uL of culture medium into white solid bottom 1536-well plates (Corning Life Sciences, Corning, NY) using a Multidrop Combi (Thermo Scientific, Waltham, MA) dispenser. The assay plates were incubated at 37 C and 5% CO2 for 5hr, and then 23nL of compounds dissolved in DMSO and positive control were transferred using a Pintool station ([…], San Diego, CA). The assay plates were incubated at 37C and 5% CO2 for 17hr. For cytotoxicity read, after 16hr incubation at 37C, 1uL CellTiter-Fluor reagent (Promega Corporation, Madison, WI) was added to each well of the assay plates using Flying Reagent Dispenser (FRD, Aurora Discovery, San Diego, CA). After 1hr incubation at 37C and 5% CO2, the fluorescence signal was quantified using a ViewLux plate reader (PerkinElmer, Shelton, CT).
In general terms: In qHTS, concentration-response curves come from the screen itself.
Consider `C=CC(=O)OCCCCCCCC`, for which the Potency result is “inactive”.
The same measure, in the same setting: under `C=C(C)C1CC=C(C)C(OC(C)=O)C1` (stereo not given) stands “inactive”.
The same measure, in the same setting: under `O=C(Oc1ccccc1)c1ccccc1O` stands “inactive”; under `O=C(O)c1cccc(C(=O)O)c1`, “inactive”; under `Cc1cc(C(C)(C)C)c(O)c(C(C)(C)C)c1`, “inactive”.
Same read-out and setting: under `N[C@@H]1CONC1=O` stands “inactive”.
With `COc1cc(C(=S)N2CCOCC2)ccc1O`, the Potency entry is “inactive”.
Still for that read-out and setting: under `CC(=O)OCC1=C(C(=O)O)N2C(=O)[C@@H](NC(=O)Cc3cccs3)[C@H]2SC1` stands “inactive”; under `CC(COc1ccccc1)N(CCCl)Cc1ccccc1` (stereo not given), “inactive”.
On the same count and under the same terms, under `CCc1ccc(C(c2ccc(CC)cc2)C(Cl)Cl)cc1` stands “inactive”.
With `NC(Cc1ccc(Cl)cc1)C(=O)O` (stereo not given), the activity change, negative = cytotoxicity was -2.01% [at 0.349 µM] (inactive).
As for `CC1COc2c(N3CCN(C)CC3)c(F)cc3c(=O)c(C(=O)O)cn1c23` (stereo not given), the Potency result was “inactive”.
Still for that read-out and setting: under `CC(C)(C)c1ccccc1` stands “inactive”; under `Cc1c2oc3c(C)ccc(C(=O)N[C@@H]4C(=O)N[C@H](C(C)C)C(=O)N5CCC[C@H]5C(=O)N(C)CC(=O)N(C)[C@@H](C(C)C)C(=O)O[C@@H]4C)c3nc-2c(C(=O)N[C@@H]2C(=O)N[C@H](C(C)C)C(=O)N3CCC[C@H]3C(=O)N(C)CC(=O)N(C)[C@@H](C(C)C)C(=O)O[C@@H]2C)c(N)c1=O` (I: T[dV]P[Sar][NMeV] / II: T[dV]P[Sar][NMeV]; ester I:1-I:C, II:1-II:C; linker I:N-II:N via Actinocin(9to1)), 29.8 µM (active) and 15 µM (active).
The same measure, in the same setting: to `Oc1ccc(Cl)cc1Cc1cc(Cl)ccc1O` belongs 55.5 µM (active).
In the case of `O=C(O)Cn1cnnn1`, the Potency result was “inactive”.
Consider `CC(C)(C)NCC(O)COc1ccccc1OCC1CCCO1` (stereo not given), for which the Potency result was “inactive”.
On to `c1ccc2cc3c(ccc4ccccc43)cc2c1`, for which the Potency entry was “inactive”.
The same measure, in the same setting: to `CN(C)c1ccc(C(=C2C=CC(=[N+](C)C)C=C2)c2ccccc2)cc1` belongs 19.3 µM (active) and 13.3 µM (active) and 23.7 µM (active); to `C/C=C/c1ccc(OCC)c(O)c1`, “inactive”; to `COC(=O)[C@H]1[C@H]2C[C@@H]3c4[nH]c5cc(OC)ccc5c4CCN3C[C@H]2C[C@@H](OC(=O)c2cc(OC)c(OC)c(OC)c2)[C@@H]1OC`, 44.5 µM (active) and inactive.
Same read-out and setting: under `CCCCCC(=O)O[C@]1(C(C)=O)CC[C@H]2[C@@H]3CCC4=CC(=O)CC[C@]4(C)[C@H]3CC[C@@]21C` stands 60.7 µM (active); under `Cc1cccc2n[nH]nc12`, “inactive”; under `C=C(C)C(=O)O`, “inactive”.
On the same count and under the same terms, under `Nc1ccc(O)cc1` stands 56.6 µM (active) and inactive.
Consider `CC(C)(O)CCC(C)(C)O`, for which the Potency entry is “inactive”.
Still for that read-out and setting: under `CNCCC(Oc1ccc(C(F)(F)F)cc1)c1ccccc1` (stereo not given) stands 60.3 µM (active).
On to `CCCCCCCCCCCCCCCCCl`, for which the activity change, negative = cytotoxicity was -0.832% [at 19 µM] (inactive).
As to `CC[C@H]1CN2CCc3cc(OC)c(OC)cc3[C@@H]2C[C@@H]1C[C@H]1NCCc2cc(OC)c(OC)cc21`, the Potency is 48.7 nM (active) and 16.8 nM (active).
For `CC(=O)CC(C)=O`, the Potency entry is “inactive”.
Regarding `NC(N)=Nc1nc(CSCC/C(N)=N/S(N)(=O)=O)cs1`, the Potency entry is “inactive”.
`CCCOC(=O)c1cc(O)c(O)c(O)c1`: the Potency entry was “inactive”.
On the same count and under the same terms, under `CC(C)(C)c1cc(C(C)(C)C)c(O)c(C(C)(C)C)c1` stands “inactive”; under `NNCCc1ccccc1`, “inactive”; under `CC(N)=O`, “inactive”.
The same measure, in the same setting: under `CCC(CO)(CO)COCC(CC)(CO)CO` stands “inactive”; under `CCOc1ccc2c(c1)C(C)=CC(C)(C)N2`, “inactive”.
With `CC(C(O)c1ccc(O)cc1)N1CCC(Cc2ccccc2)CC1` (stereo not given), the Potency result is “inactive”.
On the same count and under the same terms, to `O=C(O)c1cc(Cl)cc(Cl)c1` belongs “inactive”; to `CCOc1ccccc1C(N)=O`, “inactive”.
